This is a sample that favours compounds with a hit; in the whole collection about 14% have one here.
AID923: qHTS Assay for Allosteric/Competitive Inhibitors of Caspase-1: Spectroscopic Profiling in AFC Spectral Region; compound fluorescence, AFC spectral region (405/520 nm); Potency, µM (top dose mostly 57.5 µM), for inactives: at the top dose fluorescence increase, most hits filed as activators; hit rate 1.1% among 75,000; AID 923, 2007; note: potency is the fitted concentration of half-maximal effect; 0% is about no effect
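Baseline compound fluorescence (AFC region, 405 nm ex/520 nm em) taken from the intercept of kinetic reads with 50 nM caspase-1 and 5 uM Ac-WEHD-AFC; normalized to an on-plate AFC standard curve; compounds titrated up to 57 uM.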
CRE Fsk mod: alters forskolin-stimulated CRE reporter signaling in CHO cells; CHO CRE-bla reporter (cAMP response element driving beta-lactamase), forskolin EC10, beta-lactamase ratio; Potency, µM (titrated, usually from 38.2 µM), without a hit: at the highest dose activity change, negative = inhibition, hits mostly activators; hit rate 2.5% among 71,000; AID 662; active = well fitted activation curve with a large enough effect in the signal ratio, with a control signal flat, not every such curve was filed as active; inconclusive = small, poorly fitted or top-dose-only effect, or effect the other way, or a change in a side signal; the % refers to the signal ratio; note: potency is the fitted concentration of half-maximal effect; % of control where 0% means no effect
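Reporter-gene assay: CHO cells with beta-lactamase behind cAMP responsive elements, co-treated with compound and EC10 NKH 477 for 3 hours at 37 degrees Celsius. Activity came from the 460/530 nm CCF4 emission ratio.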
HADH2 inhib: HADH2 (human) dehydrogenase inhibition; recombinant HADH2, NADH fluorescence, beta-hydroxybutyryl-CoA; Potency, µM (series often up to 57.1 µM), for the others: at the highest dose activity change, negative = inhibition, hits mostly inhibitors; hit rate 3.4% among 73,000; AID 886; note: potency is the fitted concentration of half-maximal effect; % is set by controls: 0 for no effect and ±100 for the full control effect; nearly all actives have a fitted effect of over 60% in size
Target sequence (Q99714 whole entry, looked up, one chain of several): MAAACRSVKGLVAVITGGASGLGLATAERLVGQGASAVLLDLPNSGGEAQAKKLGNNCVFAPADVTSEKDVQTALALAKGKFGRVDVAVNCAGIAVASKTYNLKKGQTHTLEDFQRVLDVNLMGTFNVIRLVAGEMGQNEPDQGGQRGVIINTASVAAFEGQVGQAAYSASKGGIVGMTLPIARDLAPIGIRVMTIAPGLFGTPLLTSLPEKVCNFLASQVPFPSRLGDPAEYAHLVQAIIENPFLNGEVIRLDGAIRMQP
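20 nM HADH2 + cpd, 15 min RT; add 1 mM NAD+/90 uM beta-hydroxybutyryl-CoA; kinetic fluorescence 360/450 nm, 4 min. Tris-HCl pH 9.0, 0.01% Tween-20.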
A350 autofl: A350 region autofluorescence | Compound autofluorescence, 340/450 nm, Alexa 350 dye-equivalents; hits give high values | max dye-equivalent concentration, M | hit rate 11% among 59,000; in the data active = max dye-equivalent concentration above about 10 nM; inconclusive = mostly about 1.1 nM to 9.6 nM
HSD17B inh: inhibitors of human HSD17B10 dehydrogenase; recombinant HSD17B10, NADH fluorescence kinetic; Potency, µM (doses to about 57.1 µM), without a hit: at the top dose activity change, negative = inhibition, hits mostly inhibitors; hit rate 7.6% among 75,000;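 note: the protocol describes HADH2 (HSD17B10) and not the HSD17B4 of the title; potency is the fitted concentration of half-maximal effect; % is set by controls: 0 for no effect and ±100 for the full control effect; nearly all actives have a fitted effect of over 70% in size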
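Activity followed as NADH fluorescence increase (ex 360, em 450 nm) every 30 seconds for 4 min, using final 90 uM beta-hydroxybutyryl CoA and 1 mM NAD+. Recombinant His-tagged enzyme, 20 nM, pH 9.0 Tris buffer, 15 min compound preincubation.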
4-MU autofl: compounds fluorescent in 4-MU spectral region. max dye-equivalent concentration, M. hit rate 11% among 59,000. AID 589. compound autofluorescence, 340/450 nm, 4-MU equivalents; hits give high values; in the data active = max dye-equivalent concentration above about 10 nM; inconclusive = mostly about 1.1 nM to 9.6 nM
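Compounds in 100 mM Tris, pH 8.0, incubated 15 min at room temperature, then fluorescence read at 340 nm excitation/450 nm emission. Signal converted to 4-MU dye-equivalent concentration using an on-plate six-point 4-MU standard curve.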
Active calls of the source: *. Unless noted, calls come from the whole dose curve; as a rule, active = well fitted curve in the direction sought with a large enough effect; inconclusive = small, poorly fitted or top-dose-only effect, or another doubt; inactive = no such curve, though single readings can be large; an effect the other way counts as inactive or inconclusive.

How did CCCCC(=O)Nc1ccc2oc(-c3ccncc3)nc2c1 do in these assays?
AID923: 2%; CRE Fsk mod: inconclusive; HADH2 inhib: 18%; A350 autofl: 1.7e-08M*; HSD17B inh: 25µM*; 4-MU autofl: 1.7e-08M*

What do the screens show for `Cc1cccc(C)c1N(CC(=O)N1CCN(C)CC1)S(C)(=O)=O`?
AID923: -1%; CRE Fsk mod: 1%; HADH2 inhib: 14%; A350 autofl: inactive; HSD17B inh: 3%; 4-MU autofl: inactive

Results for Cc1cc(C)n2nc3nc(N4CCCCC4)nc(-c4ccco4)c3c2n1 ?
AID923: 1%; CRE Fsk mod: -12%; HADH2 inhib: inconclusive; A350 autofl: 2.9e-08M*; HSD17B inh: 25µM*; 4-MU autofl: 2.6e-08M*

How did CCCC(c1nnnn1CCC(C)C)N1CCC(C(N)=O)CC1 (stereo not drawn) do in these assays?
AID923: 0%; CRE Fsk mod: -19%; HADH2 inhib: 8%; A350 autofl: inactive; HSD17B inh: -4%; 4-MU autofl: inactive

Results for C[N+]1(CCOS(=O)C23CC4CC(CC(C4)C2)C3)CCOCC1 (stereo not drawn) ?
AID923: 0%; CRE Fsk mod: -6%; HADH2 inhib: -9%; A350 autofl: inactive; HSD17B inh: 6%; 4-MU autofl: inactive

How did O=C(OCc1cccs1)c1ccccc1NS(=O)(=O)c1ccc2c(c1)OCCO2 do in these assays?
AID923: 0%; CRE Fsk mod: 7%; HADH2 inhib: -25%; A350 autofl: inactive; HSD17B inh: 32µM*; 4-MU autofl: inactive

How did c1ccc(OCCn2c(-c3ccco3)nc3ccccc32)cc1 do in these assays?
AID923: 0%; HADH2 inhib: inconclusive; HSD17B inh: 32µM*

Results for O=C(CSc1ccc2nnc(-c3ccccc3)n2n1)NCC1CCCO1 (stereo not drawn) ?
AID923: -1%; CRE Fsk mod: inconclusive; HADH2 inhib: -11%; A350 autofl: 2e-08M*; HSD17B inh: 32µM*; 4-MU autofl: 1.7e-08M*

How did Cc1[nH]nc(N=CC2=C(O)CC(C)(C)CC2=O)c1-c1ccccc1 do in these assays?
AID923: 2%; CRE Fsk mod: -9%; HADH2 inhib: 1%; A350 autofl: 1.4e-08M*; HSD17B inh: -17%; 4-MU autofl: 1.2e-08M*

Results for CC(C)c1ccc2oc(-c3ccc(NC(=O)c4ncn[nH]4)cc3)nc2c1 ?
AID923: 0%; CRE Fsk mod: inconclusive; HADH2 inhib: 25µM*; A350 autofl: 4.1e-08M*; HSD17B inh: 20µM*; 4-MU autofl: 4.4e-08M*

Results for Cc1ccc(-c2csc(NC(=O)c3ccno3)n2)cc1 ?
AID923: -1%; CRE Fsk mod: -6%; HADH2 inhib: 20µM*; A350 autofl: inactive; HSD17B inh: 25µM*; 4-MU autofl: inactive

What do the screens show for `CC(C(=O)Nc1ccc2c(c1)OCO2)N(c1ccc(Cl)cc1)S(C)(=O)=O` (stereo not drawn)?
AID923: 0%; CRE Fsk mod: -22%; HADH2 inhib: 0%; A350 autofl: 2.7e-08M*; HSD17B inh: 3%; 4-MU autofl: 2.9e-08M*

Results for CC(C)c1ccc(Cn2ccc3c4c(N)nc(NC5CC5)nc4ccc32)cc1 ?
AID923: -4%; CRE Fsk mod: 13µM*; HADH2 inhib: 9%; HSD17B inh: inconclusive

How did Cc1nc(N2CCOCC2)c2nc(-c3ccccc3)n(CCN3CCCCC3)c2n1 do in these assays?
AID923: -2%; CRE Fsk mod: 3%; HADH2 inhib: 10%; HSD17B inh: 25µM*

Results for Cc1ccc(C(=O)CSc2ccccn2)cc1 ?
AID923: 3%; CRE Fsk mod: -4%; HADH2 inhib: 3.2µM*; A350 autofl: inactive; HSD17B inh: -26%; 4-MU autofl: inactive

What do the screens show for `CCN(Cc1ccccc1)c1ccccc1`?
AID923: 3%; CRE Fsk mod: 2%; HADH2 inhib: -1%; HSD17B inh: 2%

Results for COc1cc(-c2nc(S(=O)(=O)c3ccc(C)cc3)c(N(C)C)o2)cc(OC)c1OC ?
AID923: -1%; CRE Fsk mod: 2µM*; HADH2 inhib: -3%; A350 autofl: inactive; HSD17B inh: -1%; 4-MU autofl: inactive

Results for COC(=O)NCc1ccc(CNC(=O)OC)cc1 ?
AID923: 0%; CRE Fsk mod: 11%; HADH2 inhib: 16%; A350 autofl: inactive; HSD17B inh: 2%; 4-MU autofl: inactive

How did COC(=O)[C@@]1(Cc2ccc(F)cc2)[C@H]2c3cc(C(=O)N4CCCC4)n(Cc4cc(C)n(C)n4)c3C[C@H]2CN1C(=O)c1ccccc1 do in these assays?
AID923: 0%; CRE Fsk mod: inconclusive; HADH2 inhib: 0%; HSD17B inh: 4%

How did COc1ccc(CC(N)C(=O)NC2C(CO)OC(n3cnc4c(N(C)C)ncnc43)C2O)cc1 (stereo not drawn) do in these assays?
AID923: 3%; HSD17B inh: -1%

What do the screens show for `CCCCC(=O)Nc1ccc2c(c1)nc1n2CCSC1`?
AID923: 6%; CRE Fsk mod: 7%; HADH2 inhib: -19%; A350 autofl: inconclusive; HSD17B inh: -20%; 4-MU autofl: inactive

How did COc1ccccc1CCC(=O)Nc1nc2ccccc2[nH]1 do in these assays?
AID923: 1%; CRE Fsk mod: 13%; HADH2 inhib: -5%; A350 autofl: 4e-08M*; HSD17B inh: 16%; 4-MU autofl: 2.9e-08M*

How did CCOC(=O)c1[nH]c2ccc(OC)cc2c1NC(=O)CCN1CCc2ccccc2C1 do in these assays?
A350 autofl: 4.7e-08M*; 4-MU autofl: 3.9e-08M*

What do the screens show for `CC(C)CCNC(=O)NC(=O)CSc1nnc(-c2ccccc2F)n1N`?
AID923: -1%; CRE Fsk mod: inconclusive; HADH2 inhib: 6%; A350 autofl: inactive; HSD17B inh: -27%; 4-MU autofl: inactive

Results for COc1ccc(S(=O)(=O)N2CC(O)CC2C(=O)OCC(=O)Nc2ccc(Cl)cn2)cc1 (stereo not drawn) ?
AID923: -2%; CRE Fsk mod: inconclusive; HADH2 inhib: -12%; A350 autofl: inactive; HSD17B inh: 4%; 4-MU autofl: inactive

How did c1ccc(N2CCN(c3nnc(Cc4cccnc4)c4ccccc34)CC2)nc1 do in these assays?
AID923: -2%; CRE Fsk mod: inconclusive; HADH2 inhib: 0%; A350 autofl: inactive; HSD17B inh: 4%; 4-MU autofl: inactive
